Screen size: about 330,000 compounds; about 1,900 (0.58%) were called active. Inconclusive results (about 4%) are left out. The list is a sample of the results. Potency and affinity values are given separately. Unmarked numbers belong to inactive results. No stated cut-off is given here; in the data, inconclusive means inhibition above about 70% without an active follow-up result; inactive means below that.
experiment: M. tuberculosis growth inhibition, HTS (AID 449762);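 further: bacterial growth assessed after seven days of incubation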; settings: M. tuberculosis H37Rv growth inhibition, 7H9 media; at 25 µM; hits give high values

| Structure (SMILES) | inhibition [%] |
| --- | --- |
| COc1cc(NS(=O)(=O)c2cc3c(cc2C)NC(=O)CO3)cc(OC)c1 | -11.6 |
| OC(Cn1ccnc1)c1ccc(Cl)cc1Cl (stereo not drawn) | -8.18 |
| OC(COc1ccc(Cl)cc1Cl)Cn1ccnc1 (stereo not drawn) | -1.41 |
| CCOC(=O)C1=C(CC)Nc2ccccc2N/C1=N\S(=O)(=O)c1ccccc1OC | -0.62 |
| CC1(C)Cc2c(sc(NC(=O)C(C)(C)C)c2C#N)C(C)(C)N1 | -3.46 |
| Cc1ccc(N=c2ssnc2Cl)cc1 | 0.3 |
| COc1cc(N=c2ssnc2Cl)cc(OC)c1OC | -3.23 |
| O=C(O)c1ccc(S(=O)(=O)N2CCC(n3nnc4cc(C(F)(F)F)ccc43)CC2)cc1 | 1.41 |
| C/C(=N\Nc1cc(Cl)nc(C)n1)c1ccc(C)cc1 | 66.8 |
| C/C(=N\Nc1cc(Cl)nc(C)n1)c1ccccc1 | 5.34 |
| Cc1ccc(S(=O)(=O)N2CCN(C(=O)COC(=O)/C=C/c3ccc(F)cc3)CC2)c(C)c1 | -1.22 |
| CCCOc1ccc(N2CC(C(=O)Nc3ccccc3C(=O)NC)CC2=O)cc1 (stereo not drawn) | -2.1 |
| O=C(CSc1ncnc2nc[nH]c12)c1ccccc1 | 9.21 |
| COc1ccc(C(=O)CSc2ncnc3nc[nH]c23)cc1 | -0.73 |
| O=C(c1ccc(Cl)cc1)C1CCN(C(=O)c2ccc(F)cc2)CC1 | 4.03 |
| Cc1ccc(OC(=O)CN2C(=O)c3ccccc3C2=O)cc1C | -4.28 |
| Cc1cc(C)cc(OC(=O)CCN2C(=O)c3ccccc3C2=O)c1 | -5.68 |
| CC(C)c1ccc(OCC(=O)N(Cc2ccco2)C2CCS(=O)(=O)C2)cc1 (stereo not drawn) | 11.8 |
| CCC(=O)N1CC(=O)Nc2ccc(F)cc2C1c1ccccc1 (stereo not drawn) | -3.58 |
| CC(C)NC(=O)N(C)C[C@H]1Oc2c(NC(=O)C3CC3)cccc2C(=O)N([C@H](C)CO)C[C@@H]1C | 1.1 |

| Structure (SMILES) | inhibition [%] |
| --- | --- |
| CCOc1cccc(N(C(=O)C2COc3ccccc3O2)C(C(=O)NC2CCCCC2)c2ccc(O)cc2)c1 (stereo not drawn) | -4.43 |
| CC(C)CCNC(=O)C(c1ccc(O)cc1)N(Cc1cccs1)C(=O)C1COc2ccccc2O1 (stereo not drawn) | 22.4 |
| CC(=O)N1CCOc2ccc(S(=O)(=O)N3CCC(C(=O)Nc4ccc(C)c(C)c4)CC3)cc21 | 5.83 |
| CC(Oc1cc2oc(=O)c3c(c2cc1Cl)CCC3)C(=O)NCc1ccccn1 (stereo not drawn) | 31 |
| CC(Oc1ccc2c3c(c(=O)oc2c1)CCCC3)C(=O)NCc1ccccn1 (stereo not drawn) | 33.2 |
| CCNc1cc(N2CCN(C)CC2)ccc1[N+](=O)[O-] | -1.18 |
| COc1cccc(NC(=S)N2CCc3cc(OC)c(OC)cc3C2)c1 | 1.01 |
| CCOc1ccc(S(=O)(=O)N(C)c2ccc(OCC(=O)NCc3ccc(C(=O)OC)cc3)cc2)cc1 | -3.45 |
| Cc1cccn2c(=O)c3cc(C(=O)NCCc4ccccc4)c(=N)n(CC4CCCO4)c3nc12 (stereo not drawn) | 4.7 |
| FC(F)(F)c1cc(Cl)c2nc(-c3ccccc3)cn2c1 | 4.79 |
| COc1ccc(N(C(=O)Nc2ccc(Cl)cc2)C2=NCCC2)cc1 | 42.5 |
| O=C(Nc1ccccc1)N(C1=NCCC1)c1ccc(OC(F)F)cc1 | -0.82 |
| O=C(c1cc(COc2ccc(F)cc2F)on1)N1CC[C@@H]2CCCC[C@H]2C1 | 8.08 |
| COCC1CCN(C(=O)c2cc(COc3ccc(F)cc3F)on2)C1 (stereo not drawn) | -0.65 |
| CC(NC(=O)c1cc(F)c(F)cc1Cl)C1CC2CCC1C2 (stereo not drawn) | 9.14 |
| Cc1cc(C)cc(NC(=O)N2CCN(C/C=C/c3ccccc3)CC2)c1 | 6.44 |
| O=C(Nc1cccc(F)c1)N1CCN(C/C=C/c2ccccc2)CC1 | -4.24 |
| O=C1NC(=O)C2(Cc3ccccc3N3CCCC32)C(=O)N1Cc1ccccc1 (stereo not drawn) | -3.61 |
| C=CCNC(=O)/C(=C/c1cn(-c2ccccc2)nc1-c1cccc([N+](=O)[O-])c1)NC(=O)c1ccccc1 | 9.03 |
| NC(=O)/C(N=Nc1ccccc1)=N/Nc1ccccc1 | 63.8 |

| Structure (SMILES) | inhibition [%] |
| --- | --- |
| O=[N+]([O-])/C(N=Nc1ccccc1)=N\Nc1ccccc1 | -2.92 |
| O=C(Cn1nnc(-c2ccc(S(=O)(=O)N3CCCC3)cc2)n1)Nc1ccccc1-n1cccc1 | -4.45 |
| CN(CC(=O)Nc1ccc(F)cc1[N+](=O)[O-])Cc1ccccc1 | 6.03 |
| CCOC(=O)c1cc(/C(C)=N/OC(=O)c2ccc(Cl)cc2)on1 | 47.9 |
| Cc1cc(C(=O)O/N=C(\N)c2ccc(C(C)(C)C)cc2)no1 | 0.64 |
| COc1cccc2c(=O)c3c([nH]c12)OC(C)(C)C3 | 1.96 |
| NC(=O)c1ccsc1NC(=O)c1cc(=O)c2ccccc2o1 | 1.83 |
| CC1=C(C(N)=O)C(c2ccccc2F)NC(=O)N1 (stereo not drawn) | -4.59 |
| O=C(N/N=C/c1ccc(F)cc1)c1cccc(NC(=O)c2ccc(F)cc2)c1 | 9.14 |
| CC(C)(C)NC(=O)COC(=O)c1cc(Cl)ccc1[N+](=O)[O-] | -0.3 |
| CC(NC(=O)COC(=O)c1ccc(Cl)cc1O)c1ccc(F)cc1 (stereo not drawn) | 2.35 |
| CCOC(=O)c1ccc[n+](CC(=O)c2ccc(OC)cc2)c1 | -6.92 |
| CN(C)/C=C/C(=O)c1ccc([N+](=O)[O-])c(CS(=O)(=O)c2ccccc2)c1 | 4.59 |
| OC1CCN(c2cc(-c3ccccc3)nc3cc(-c4ccc(F)cc4)nn23)CC1 | 14.2 |
| Fc1ccc(-c2cc3nc(-c4ccccc4)cc(N4CCOCC4)n3n2)cc1 | -0.86 |
| O=C(CN1C(=O)S/C(=C\c2ccc(F)cc2)C1=O)Nc1cccc(S(=O)(=O)NCc2ccco2)c1 | -0.96 |
| C=CCNC(=O)C1CCN(c2cnccn2)CC1 | 1 |
| Cc1ccnc(NC(=O)C2CCN(S(=O)(=O)c3cccc(C(F)(F)F)c3)CC2)c1 | -6.67 |
